About 35 (0.01%) of roughly 290,000 compounds were called active. This is one part of a sample in which actives are shown more often than they occur. Values without a mark were called inactive.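 The calls were made as follows: active = EGFP signal decrease of at least 30% at 10 µM or well 3 SD below plate mean, unless failing retest; inactive = the rest, including hits failing retest or dose response.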

The assay deals with p/CIP-EGFP fusion (nuclear receptor coactivator 3, mouse) (UniProt Q05BA5). The assay can be described thus: p/CIP-EGFP fusion destabilizers, primary screen, fluorescence, F442A cells (AID 1984). The following applies: 16 h, at 10 µM, stronger effect = higher value.
Sequence of p/CIP-EGFP fusion (nuclear receptor coactivator 3, mouse) (Q05BA5 1-1403): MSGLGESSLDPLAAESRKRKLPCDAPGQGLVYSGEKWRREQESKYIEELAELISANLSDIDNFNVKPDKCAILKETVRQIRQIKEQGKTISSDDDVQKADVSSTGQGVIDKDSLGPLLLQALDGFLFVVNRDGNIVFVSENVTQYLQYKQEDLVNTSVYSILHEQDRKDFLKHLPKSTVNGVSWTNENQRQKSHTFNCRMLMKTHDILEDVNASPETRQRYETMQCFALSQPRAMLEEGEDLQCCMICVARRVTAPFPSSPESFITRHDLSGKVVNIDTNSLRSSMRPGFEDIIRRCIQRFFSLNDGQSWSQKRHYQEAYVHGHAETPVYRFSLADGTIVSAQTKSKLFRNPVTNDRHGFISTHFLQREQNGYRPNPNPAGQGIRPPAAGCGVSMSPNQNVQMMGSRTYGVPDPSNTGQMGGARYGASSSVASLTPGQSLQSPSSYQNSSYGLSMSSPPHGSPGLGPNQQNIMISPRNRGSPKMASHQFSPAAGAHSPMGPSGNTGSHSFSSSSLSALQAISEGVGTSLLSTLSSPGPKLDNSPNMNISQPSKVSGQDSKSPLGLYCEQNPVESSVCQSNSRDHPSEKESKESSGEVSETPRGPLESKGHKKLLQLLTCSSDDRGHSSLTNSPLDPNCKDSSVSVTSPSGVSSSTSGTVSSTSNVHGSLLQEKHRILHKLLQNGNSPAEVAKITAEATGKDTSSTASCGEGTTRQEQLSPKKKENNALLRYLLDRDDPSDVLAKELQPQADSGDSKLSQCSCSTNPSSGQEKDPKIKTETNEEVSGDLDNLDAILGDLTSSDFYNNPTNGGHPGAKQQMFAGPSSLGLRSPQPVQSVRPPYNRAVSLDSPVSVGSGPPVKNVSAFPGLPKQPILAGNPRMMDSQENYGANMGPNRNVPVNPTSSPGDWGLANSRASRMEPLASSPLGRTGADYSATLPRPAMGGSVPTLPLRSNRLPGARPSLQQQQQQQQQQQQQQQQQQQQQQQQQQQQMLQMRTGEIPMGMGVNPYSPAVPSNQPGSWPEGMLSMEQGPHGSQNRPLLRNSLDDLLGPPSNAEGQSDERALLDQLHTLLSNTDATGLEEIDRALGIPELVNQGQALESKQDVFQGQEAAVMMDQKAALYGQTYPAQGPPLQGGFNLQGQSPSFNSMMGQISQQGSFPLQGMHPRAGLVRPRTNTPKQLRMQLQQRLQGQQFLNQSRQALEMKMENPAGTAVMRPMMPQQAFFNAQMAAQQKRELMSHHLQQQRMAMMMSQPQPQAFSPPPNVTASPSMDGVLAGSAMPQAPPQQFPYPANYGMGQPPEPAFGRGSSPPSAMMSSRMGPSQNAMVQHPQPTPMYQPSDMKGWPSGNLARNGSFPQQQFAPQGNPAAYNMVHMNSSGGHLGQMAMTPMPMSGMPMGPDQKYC
For `O=C(CCc1nnc(Cc2ccc3c(c2)OCO3)o1)NCCc1ccccc1Cl`, the decrease of EGFP signal was -7.8%.
Take `O=C(Nc1ccc(O)cc1)c1ccc(NC(=O)c2ccco2)cc1`: the decrease of EGFP signal is -4.6%.
For `O=C(NCCC1=CCCCC1)c1ccc(Cl)c([N+](=O)[O-])c1`, the decrease of EGFP signal is -6.4%.
The same measure for `CC(=O)c1cccc(NC(=O)CN2C(=O)c3cccnc3Oc3ccc(Cl)cc32)c1`: -7.6%; for `COCc1ccc(CN2CCC(Oc3ccc(C(=O)NCc4ccccn4)cc3)CC2)o1`: -10.7%; for `O=C(NCc1cccc(C(F)(F)F)c1)c1cccc(S(=O)(=O)N2CCN(Cc3ccccc3)CC2)c1`: -8.5%.
For `CS(=O)(=O)N1CCN=C1SCc1ccc(F)cc1`, the decrease of EGFP signal is 10.9%.
Consider `COc1cccc(NC(=O)NCCN2CCCCC2)c1`, for which the decrease of EGFP signal was -6.2%.
Regarding `O=C(CN1CCN(S(=O)(=O)c2ccc(Br)cc2)CC1)Nc1ccccc1C(=O)c1ccccc1`, the decrease of EGFP signal is -4.8%.
Regarding `CCSc1nc(O)c(C(c2cccc(OC)c2)c2c(O)nc(SCC)[nH]c2=O)c(=O)[nH]1`, the decrease of EGFP signal is -4%.
As for `COc1cc(CCC(=O)Nc2ccncc2Cl)cc(OC)c1OC`, the figure is -2.4%; as for `CCCN(CCC)c1nc2c(C)cccn2c(=O)c1/C=C1/SC(=S)N(Cc2ccco2)C1=O`, -656%.
Turning to `Cn1nccc1C(=O)NC1CCCc2c1cnn2-c1ccc(F)cc1F` (configuration not stated), the decrease of EGFP signal was -26.2%.
On to `CC(C(=O)c1ccc(-c2ccccc2)cc1)[n+]1cccc(Br)c1` (configuration not stated), for which the decrease of EGFP signal was -9.6%.
Consider `CCOc1ccccc1N1CCN(C(=O)c2ccc3[nH]c(C)c(C)c3c2)CC1`, for which the decrease of EGFP signal was 6.3%.
As to `CCc1ccc(C(=O)NN=C2CCCCCC2)s1`, the decrease of EGFP signal is -8.5%.
With `O=C(COc1cccc(Cl)c1)NCc1ccccc1`, the decrease of EGFP signal is -3.1%.
On to `CCOc1ccc(CN(C)C(=O)c2ccc(=O)[nH]c2)cc1`, for which the decrease of EGFP signal is 5.1%.
Consider `CCc1cccc(NC(=S)N(CCN(C)C)C2CCN(C(C)C)CC2)c1`, for which the decrease of EGFP signal was 2.9%.
`CCN1N=C(c2ccccc2)CCC1=O`: the decrease of EGFP signal was 5.6%.
Regarding `Cc1ccc(C(=O)NC2CCN(C(=O)Nc3ccccc3Cl)CC2)cc1`, the decrease of EGFP signal is 5.4%.
The same measure for `CCCN(CCC)S(=O)(=O)c1ccc(C(=O)N2CC3CCC(CC3)C2)cc1`: -5.7%; for `COc1ccc(NS(=O)(=O)c2ccc(N3CCN(CCO)CC3)c([N+](=O)[O-])c2)cc1`: -28.7%; for `Cc1ccc(C(=O)N/C(=C\c2cn(C)c3ccccc23)C(=O)N2CCN(C)CC2)cc1`: 3.7%.
The same measure for `Cc1nc2nc(SCC(=O)Nc3cccc(F)c3)[nH]c2cc1Br`: -0.1%; for `CC1(C)C=C2[C@H]3CC[C@@H]4[C@@]5(C)CCC(=O)C(C)(C)[C@@H]5CC[C@@]4(C)[C@]3(C)CC[C@@]2(C(=O)O)CC1`: -6.3%; for `COc1cc2ccccc2cc1C(=O)Nc1ccccc1C`: -1.6%.

For the origin of these results see PubChem BioAssay AID1984 (Sanford-Burnham Center for Chemical Genomics, 2009).
